Test results reported in PubChem BioAssay (NCATS).
Records with an inconclusive call do not appear. A call without a number means that no potency is given here. Activity calls are given as the source filed them. Calls come from the whole dose curve; as a rule, active = well fitted inhibition curve with a large enough effect; inconclusive = small, poorly fitted or top-dose-only effect; inactive = flat fitted curve, though single readings scatter.

Experiments:
Assay in all cases: qHTS profiling for inhibitors of Plasmodium falciparum proliferation (AID 504749); note: nearly all actives have a fitted effect of over 60% in size
[1] = tested on: 3D7; conditions: P. falciparum in erythrocytes, SYBR Green DNA, 72 h; series mostly up to 12.8 µM
Method in brief: (§1)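 SYBR Green fluorescence of parasite DNA, read after lysis and overnight dark incubation, measured growth over 72 h in erythrocyte culture at 0.3% parasitemia and 2.5% hematocrit. Data normalised to DMSO and 0.29 uM artemisinin, with plate-drift correction.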

[2] = tested on: AA1029; conditions: P. falciparum in erythrocytes, SYBR Green DNA, 72 h; series mostly up to 12.8 µM
Method in brief: as §1

[3] = tested on: AS120; conditions: P. falciparum in erythrocytes, SYBR Green DNA, 72 h; series mostly up to 28.7 µM
Method in brief: as §1

[4] = tested on: C2A; conditions: P. falciparum in erythrocytes, SYBR Green DNA, 72 h; series mostly up to 12.8 µM
Method in brief: as §1

[5] = tested on: CP185; conditions: P. falciparum in erythrocytes, SYBR Green DNA, 72 h; series mostly up to 12.8 µM
Method in brief: as §1

[6] = tested on: CP201; conditions: P. falciparum in erythrocytes, SYBR Green DNA, 72 h; series mostly up to 12.8 µM
Method in brief: as §1

[7] = tested on: CP250; conditions: P. falciparum in erythrocytes, SYBR Green DNA, 72 h; series mostly up to 12.8 µM
Method in brief: as §1

[8] = tested on: CP256; conditions: P. falciparum in erythrocytes, SYBR Green DNA, 72 h; series mostly up to 12.8 µM
Method in brief: as §1

[9] = tested on: CP268; conditions: P. falciparum in erythrocytes, SYBR Green DNA, 72 h; series mostly up to 12.8 µM
Method in brief: as §1

[10] = tested on: CP286; conditions: P. falciparum in erythrocytes, SYBR Green DNA, 72 h; series mostly up to 12.8 µM
Method in brief: as §1

[11] = tested on: CP291; conditions: P. falciparum in erythrocytes, SYBR Green DNA, 72 h; series mostly up to 12.8 µM
Method in brief: as §1

[12] = tested on: CP305; conditions: P. falciparum in erythrocytes, SYBR Green DNA, 72 h; series mostly up to 12.8 µM
Method in brief: as §1

[13] = tested on: CP329; conditions: P. falciparum in erythrocytes, SYBR Green DNA, 72 h; series mostly up to 12.8 µM
Method in brief: as §1

[14] = tested on: CP335; conditions: P. falciparum in erythrocytes, SYBR Green DNA, 72 h; series mostly up to 12.8 µM
Method in brief: as §1

[15] = tested on: TAB109; conditions: P. falciparum in erythrocytes, SYBR Green DNA, 72 h; series mostly up to 12.8 µM
Method in brief: as §1

[16] = tested on: TAB165; conditions: P. falciparum in erythrocytes, SYBR Green DNA, 72 h; series mostly up to 12.8 µM
Method in brief: as §1

[17] = tested on: CP252; conditions: P. falciparum in erythrocytes, SYBR Green DNA, 72 h; series mostly up to 12.8 µM
Method in brief: as §1

[18] = tested on: CP265; conditions: P. falciparum in erythrocytes, SYBR Green DNA, 72 h; series mostly up to 12.8 µM
Method in brief: as §1

[19] = tested on: SC27B; conditions: P. falciparum in erythrocytes, SYBR Green DNA, 72 h; series mostly up to 12.8 µM
Method in brief: as §1

[20] = tested on: TAB113; conditions: P. falciparum in erythrocytes, SYBR Green DNA, 72 h; series mostly up to 12.8 µM
Method in brief: as §1
Potency is the fitted concentration of half-maximal effect.

Row | Compound | Potency [1] | Potency [2] | Potency [3] | Potency [4] | Potency [5] | Potency [6] | Potency [7] | Potency [8] | Potency [9] | Potency [10] | Potency [11] | Potency [12] | Potency [13] | Potency [14] | Potency [15] | Potency [16] | Potency [17] | Potency [18] | Potency [19] | Potency [20]
1 | CCN(CC)CCC[C@H](C)Nc1ccnc2cc(Cl)ccc12 | 158 nM (active) | 8910 nM (active) | 11200 nM (active) | 3550 nM (active) | 4470 nM (active) | 12000 nM (active) | 3980 nM (active) | 8910 nM (active) | 4260 nM (active) | 3160 nM (active) | 3380 nM (active) | 2690 nM (active) | 15100 nM (active) | 12000 nM (active) | 3550 nM (active) | 5620 nM (active) |  |  |  | 
2 | COCCc1ccc(OC[C@H](O)CNC(C)C)cc1 | inactive | inactive | inactive | inactive | inactive | inactive | inactive | inactive | inactive | inactive | inactive | inactive | inactive | inactive | inactive | inactive | inactive | inactive | inactive | inactive
3 | CC(=O)O[C@@H](C)C[N+](C)(C)C | inactive | inactive | inactive | inactive | inactive | inactive | inactive | inactive | inactive | inactive | inactive | inactive | inactive | inactive | inactive | inactive | inactive | inactive | inactive | inactive
4 | CC(C)NC[C@H](O)c1cc(O)cc(O)c1 | inactive | inactive | inactive | inactive | inactive | inactive | inactive | inactive | inactive | inactive | inactive | inactive | inactive | inactive | inactive | inactive | inactive | inactive | inactive | inactive
5 | CO[C@]1(NC(=O)CSCC#N)C(=O)N2C(C(=O)O)=C(CSc3nnnn3C)CS[C@H]21 | inactive | inactive | inactive | inactive | inactive | inactive | inactive | inactive | inactive | inactive | inactive | inactive | inactive | inactive | inactive | inactive | inactive | inactive | inactive | inactive
6 | CN(N=O)C(=O)N[C@H]1[C@@H](O)[C@H](O)[C@H](CO)O[C@@H]1O | inactive | inactive | inactive | inactive | inactive | inactive | inactive | inactive | inactive | inactive | inactive | inactive | inactive | inactive | inactive | inactive | inactive | inactive | inactive | inactive
7 | CCN(CC)CCC[C@H](C)Nc1c2ccc(Cl)cc2nc2ccc(OC)cc12 | 89.1 nM (active) | 631 nM (active) | 794 nM (active) | 447 nM (active) | 708 nM (active) | 1200 nM (active) | 447 nM (active) | 631 nM (active) | 478 nM (active) | 282 nM (active) | 379 nM (active) | 379 nM (active) | 1200 nM (active) | 536 nM (active) | 501 nM (active) | 398 nM (active) | 794 nM (active) | 891 nM (active) | 1260 nM (active) | 891 nM (active)
8 | CCC[C@H]1C(=O)N2C(N(C)C)=Nc3ccc(C)cc3N2C1=O | inactive | inactive | inactive | inactive | inactive | inactive | inactive | inactive | inactive | inactive | inactive | inactive | inactive | inactive | inactive | inactive | inactive | inactive | inactive | inactive
9 | C[C@@H](CN(C)C)CN1c2ccccc2CCc2ccccc21 | inactive | inactive |  | inactive | inactive | inactive | inactive | inactive | inactive | inactive | inactive | inactive | inactive | inactive | inactive | inactive | inactive | inactive | inactive | inactive
10 | COc1c(O)cc2c(c1O)[C@@H]1O[C@@H](CO)[C@@H](O)[C@@H](O)[C@@H]1OC2=O | inactive | inactive | inactive | inactive | inactive | inactive | inactive | inactive | inactive | inactive | inactive | inactive | inactive | inactive | inactive | inactive | inactive | inactive | inactive | inactive
11 | CCN(CC)CC#CCOC(=O)[C@@](O)(c1ccccc1)C1CCCCC1 |  |  | inactive |  |  |  | inactive |  |  |  |  |  |  |  |  |  | inactive | inactive | inactive | inactive
12 | NC(=O)OC[C@H](O)COc1ccc(Cl)cc1 | inactive | inactive | inactive | inactive | inactive | inactive | inactive | inactive | inactive | inactive | inactive | inactive | inactive | inactive | inactive | inactive | inactive | inactive | inactive | inactive
13 | C[C@H](NCCc1ccc(O)cc1)[C@@H](O)c1ccc(O)cc1 | inactive | inactive | inactive | inactive | inactive | inactive | inactive | inactive | inactive | inactive | inactive | inactive | inactive | inactive | inactive | inactive | inactive | inactive | inactive | inactive
14 | CC(C)(O/N=C(\C(=O)N[C@@H]1C(=O)N2C(C(=O)[O-])=C(C[n+]3ccccc3)CS[C@@H]12)c1csc(N)n1)C(=O)O | inactive | inactive | inactive | inactive | inactive | inactive | inactive | inactive | inactive | inactive | inactive | inactive | inactive | inactive | inactive | inactive | inactive | inactive | inactive | inactive
15 | CO[C@H]1C[C@@H](O[C@@H]2[C@H](C)[C@H](O[C@@H]3O[C@@H](C)C[C@@H](N(C)C)[C@@H]3O)[C@H](C)C[C@]3(CO3)C(=O)[C@H](C)[C@H](O)[C@H](C)[C@H](C)OC(=O)[C@@H]2C)O[C@@H](C)[C@H]1O | inactive | inactive | inactive | inactive | inactive | inactive | inactive | inactive | inactive | inactive | inactive | inactive | inactive | inactive | inactive | inactive | inactive | inactive | inactive | inactive
16 | CCN1C(=O)N[C@@H](c2ccccc2)C1=O | inactive | inactive | inactive | inactive | inactive | inactive | inactive | inactive | inactive | inactive | inactive | inactive | inactive | inactive | inactive | inactive | inactive | inactive | inactive | inactive
17 | NC(N)=NC[C@@H]1COC2(CCCCC2)O1 | inactive | inactive | inactive | inactive | inactive | inactive | inactive | inactive | inactive | inactive | inactive | inactive | inactive | inactive | inactive | inactive | inactive | inactive | inactive | inactive
18 | CN[C@@H]1[C@H](O[C@@H]2O[C@H](CO)[C@@H](N)[C@H](O)[C@@H]2O)O[C@H]2C[C@@H](N)[C@@H](O[C@H]3[C@@H](O)[C@H](O)[C@H](N)C[C@@H]3N)O[C@H]2[C@H]1O | inactive | inactive | inactive | inactive | inactive | inactive | inactive | inactive | inactive | inactive | inactive | inactive | inactive | inactive | inactive | inactive | inactive | inactive | inactive | inactive
19 | C[n+]1ccccc1/C=N\O | inactive | inactive | inactive | inactive | inactive | inactive | inactive | inactive | inactive | inactive | inactive | inactive | inactive | inactive | inactive | inactive | inactive | inactive | inactive | inactive
